Screening results deposited in PubChem by NMMLSC.
LAP4-GFP MLPCN – modulators of TOR pathway LAP4-GFP in S. cerevisiae; S. cerevisiae LAP4-GFP multiplex, flow cytometry GFP, 3 h; median GFP as percent of DMSO wells; 0.34% of 320,000 active; AID 2023; GFP response vs DMSO, % at 10 µM;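 active means GFP response vs DMSO above a set limit, about the screen mean plus 3 SD, cut at about 150% in these data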
CIT2 TOR yeast – alters CIT2-GFP fluorescence in TOR pathway yeast screen. S. cerevisiae CIT2-GFP strain, flow cytometry, 3 h; 100 means same as DMSO wells. GFP response vs DMSO, % at 10 µM. 0.065% of 320,000 active;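 active means GFP response relative to DMSO above a set limit, near the screen mean plus 3 SD, cut at about 150% in these data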;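 further: ratio of well median GFP fluorescence to mean of DMSO wells on the plate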
MEP2 TOR yeast – alters MEP2-GFP fluorescence in TOR pathway yeast screen | 0.51% of 330,000 active | S. cerevisiae MEP2-GFP strain, flow cytometry GFP, 3 h; 100% = DMSO control level | AID 2016 | GFP response vs DMSO, % at 10 µM;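 active means GFP response versus DMSO above a set limit, roughly screen mean plus 3 SD, cut at about 180% in these data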;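 further: median GFP fluorescence of the barcode-gated MEP2-GFP cells per well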
AGP1-GFP MLPCN – yeast TOR pathway AGP1-GFP modulation. S. cerevisiae AGP1-GFP multiplex flow cytometry, 3 h; GFP as percent of DMSO wells. 0.02% of 320,000 active. GFP response vs DMSO, % at 10 µM;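 active means GFP response relative to DMSO above a set limit, near screen average plus 3 SD, cut at about 150% in these data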;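 further: median GFP channel fluorescence of the gated AGP1 strain per well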
RPL19A TOR yeast – modulators of TOR pathway RPL19A-GFP in S. cerevisiae | S. cerevisiae RPL19A-GFP strain, flow cytometry, 3 h; active compounds read low | percent response vs DMSO, % at 10 µM | 0.3% of 330,000 active;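 active means percent response vs DMSO below 50%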;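 further: median channel GFP fluorescence of the barcoded RPL19A-GFP strain; ratio of sample median GFP to plate DMSO average so 100% = DMSO; lower means less RPL19A-GFP as with rapamycin TOR inhibition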
LAP4-GFP pick2 – reconfirmed LAP4-GFP TOR pathway modulator in yeast | shares compounds with LAP4-GFP MLPCN | S. cerevisiae LAP4-GFP strain, flow cytometry GFP, 3 h | GFP response vs DMSO, % at 10 µM | 20% of 590 active | AID 2621;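 active means GFP signal as percent of the solvent control above about 150%, meaning raised reporter expression, limit read from the data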;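 further: ratio of well median GFP fluorescence to plate DMSO mean so 100% = DMSO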
MEP2-GFP pick2 – reconfirmed MEP2-GFP TOR pathway modulator in yeast; 10% of 590 active; GFP response vs DMSO, % at 10 µM; S. cerevisiae MEP2-GFP strain, flow cytometry GFP, 3 h; shares compounds with LAP4-GFP MLPCN;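 active means GFP signal above 150% of the solvent control wells, that is a rise of more than half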;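 further: median channel GFP fluorescence of all gated yeast cells per well; ratio of median GFP to plate DMSO average so 100% = DMSO level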
RPL19A GFP CP2 – second confirmation of modulators of TOR reporter RPL19A-GFP in yeast; GFP response vs DMSO, % at 10 µM; shares compounds with LAP4-GFP MLPCN; S. cerevisiae RPL19A-GFP strain, flow cytometry GFP, 3 h; active compounds read low; 100% means same as DMSO wells; 3% of 590 active;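 active means under 65% GFP response relative to DMSO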;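 further: median GFP channel fluorescence per well over the all cells gate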
CIT2-GFP pick2 – second confirmation of modulators of TOR reporter CIT2-GFP in yeast | shares compounds with LAP4-GFP MLPCN | S. cerevisiae CIT2-GFP strain, flow cytometry GFP, 3 h; DMSO control wells read 100% | GFP response vs DMSO, % at 10 µM | 8% of 590 active;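 active means GFP response vs DMSO above about 150%, limit read from the data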;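 further: median green fluorescence per well over all gated yeast cells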
AGP1-GFP pick2 – yeast AGP1-GFP TOR reporter modulation, second cherry pick; shares compounds with LAP4-GFP MLPCN; S. cerevisiae AGP1-GFP strain, flow cytometry GFP, 3 h; percent response vs DMSO, % at 10 µM; 590 tested, under 10 active; AID 2643;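 active means over 150 percent of DMSO response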;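 further: median GFP channel fluorescence over all cells without mother daughter split; sample median GFP divided by mean DMSO control so 100% equals DMSO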
Yeast autofluor – compound is autofluorescent in yeast s288c cells | shares compounds with LAP4-GFP MLPCN | S. cerevisiae s288c, 520 nm autofluorescence, flow cytometry, 3 h; active compounds read high; zero means same as solvent-only cells | fluorescence change (kMESF span) at 33 µM | 610 tested, under 10 active;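 active means fluorescence span over the dose series, or activity score, above about 33, limit read from the data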
Starred values were filed as active, the others as inactive. Rows were chosen to be rich in hits. Some 0.89% of all compounds tested hit in one or more screens of this group.

Results for O=C(Oc1c(Cl)cc(Cl)c2cccnc12)c1cccs1 ?
LAP4-GFP MLPCN: 221.8*; CIT2 TOR yeast: 81.7; MEP2 TOR yeast: 102.3; AGP1-GFP MLPCN: 83.0; RPL19A TOR yeast: 97.9; LAP4-GFP pick2: 201.4*; MEP2-GFP pick2: 141.5; RPL19A GFP CP2: 108.1; CIT2-GFP pick2: 118.2; AGP1-GFP pick2: 103.8; Yeast autofluor: 0.81

How did Cc1ccc(OCC(=O)NCc2n[nH]c(=O)c3ccccc23)cc1 do in these assays?
LAP4-GFP MLPCN: 106.8; CIT2 TOR yeast: 90.3; MEP2 TOR yeast: 88.2; AGP1-GFP MLPCN: 100.3; RPL19A TOR yeast: 94.5

What do the screens show for `Cc1ccc(O)c(N=Nc2nccs2)c1`?
LAP4-GFP MLPCN: 170.9*; CIT2 TOR yeast: 74.9; MEP2 TOR yeast: 100.0; AGP1-GFP MLPCN: 74.8; RPL19A TOR yeast: 89.0; LAP4-GFP pick2: 227.4*; MEP2-GFP pick2: 141.5; RPL19A GFP CP2: 100.6; CIT2-GFP pick2: 132.1; AGP1-GFP pick2: 95.4; Yeast autofluor: 0.61

How did CC(C)=CCN1CCN(Cc2cn(C(C)C)c3ccccc23)CC1CCO (configuration not stated) do in these assays?
LAP4-GFP MLPCN: 95.3; CIT2 TOR yeast: 98.9; MEP2 TOR yeast: 107.1; AGP1-GFP MLPCN: 103.0; RPL19A TOR yeast: 107.6

What do the screens show for `Cc1[nH]n(-c2ccccc2)c(=O)c1C(c1ccccc1[N+](=O)[O-])C(C#N)C#N` (configuration not stated)?
LAP4-GFP MLPCN: 168.4*; CIT2 TOR yeast: 99.5; MEP2 TOR yeast: 95.3; AGP1-GFP MLPCN: 83.0; RPL19A TOR yeast: 105.1; Yeast autofluor: 1.33

What do the screens show for `CCNc1nc(Cl)nc(N(NC(C)=O)C(C)C)n1`?
LAP4-GFP MLPCN: 101.9; CIT2 TOR yeast: 81.1; MEP2 TOR yeast: 87.3; AGP1-GFP MLPCN: 97.6; RPL19A TOR yeast: 94.1

Results for Cc1ccc(Nc2ccc(-n3ccnc3)nn2)cc1C ?
LAP4-GFP MLPCN: 96.6; CIT2 TOR yeast: 79.5; MEP2 TOR yeast: 156.5; AGP1-GFP MLPCN: 30.3; RPL19A TOR yeast: 53.2; LAP4-GFP pick2: 103.2; MEP2-GFP pick2: 103.1; RPL19A GFP CP2: 100.6; CIT2-GFP pick2: 100.1; AGP1-GFP pick2: 96.7

What do the screens show for `CCOC(=O)CNC(=O)c1cc(-c2ccccn2)nc2c(C)c(Cl)ccc12`?
LAP4-GFP MLPCN: 107.3; CIT2 TOR yeast: 88.2; MEP2 TOR yeast: 97.7; AGP1-GFP MLPCN: 95.4; RPL19A TOR yeast: 98.3

Results for Cc1c(CCC(=O)NC2CC2)c(=O)oc2cc(O)ccc12 ?
LAP4-GFP MLPCN: 102.1; CIT2 TOR yeast: 105.8; MEP2 TOR yeast: 103.9; AGP1-GFP MLPCN: 101.1; RPL19A TOR yeast: 97.9

How did Cc1ccc2nc(NC(=O)c3ccco3)sc2c1 do in these assays?
LAP4-GFP MLPCN: 119.5; CIT2 TOR yeast: 95.2; MEP2 TOR yeast: 99.8; AGP1-GFP MLPCN: 93.7; RPL19A TOR yeast: 97.8
